# Laboratory results reported in the supplement of paper PMC6555819.
# Legend:
# Test in all cases: PBM binding z-score (relative to random genomic background probes); higher = stronger binding; sequences stand for … in GC…GCGATTGACAGCGTAGAATGAAGG
# [1] = tested on: PPARg:RXRa DBDmut IVT, anti-RXR (DBD mutation: RXRa K156A/R161A, NR concentration 270 nM, RXRa partner concentration 90 nM)
# Procedure, shortened: (§1)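 On custom Agilent 4×180K arrays, double-stranded probes with 34-nt variable regions carried direct-repeat seeds, single-nucleotide variants, half-site ablations or random human genomic background. Ligand-free nuclear receptor dimers were applied for 1 h, and binding was read with antibodies against each partner (one per run). Binding z-scores come from regression-normalized fluorescence, with the random background probes as reference.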
# [2] = tested on: PPARg:RXRa IVT, anti-PPARg (NR concentration 270 nM, RXRa partner concentration 90 nM)
# Procedure, shortened: as §1
# [3] = tested on: PPARg DBDmut:RXRa IVT, anti-PPARg (DBD mutation: PPARg1 K132A/R137A, NR concentration 270 nM, RXRa partner concentration 90 nM)
# Procedure, shortened: as §1
# [4] = tested on: PPARg DBDmut IVT, anti-PPARg (DBD mutation: PPARg1 K132A/R137A, NR concentration 270 nM)
# Procedure, shortened: as §1
# [5] = tested on: PPARg homodimer (NR concentration 180 nM)
# Procedure, shortened: as §1
# [6] = tested on: PXR:RXRa (NR concentration 270 nM, RXRa partner concentration 90 nM)
# Procedure, shortened: as §1
# [7] = tested on: PXR homodimer (NR concentration 270 nM)
# Procedure, shortened: as §1
# [8] = tested on: RARa:RXR (NR concentration 270 nM, RXRa partner concentration 90 nM)
# Procedure, shortened: as §1
# [9] = tested on: RARa homodimer (NR concentration 270 nM)
# Procedure, shortened: as §1
# [10] = tested on: RARb:RXRa (NR concentration 270 nM, RXRa partner concentration 90 nM)
# Procedure, shortened: as §1
# [11] = tested on: RARb homodimer (NR concentration 270 nM)
# Procedure, shortened: as §1
# [12] = tested on: RARg:RXRa (NR concentration 270 nM, RXRa partner concentration 90 nM)
# Procedure, shortened: as §1
# [13] = tested on: RARg homodimer (NR concentration 270 nM)
# Procedure, shortened: as §1
# [14] = tested on: RXRa DBDmut IVT, anti-RXR (DBD mutation: RXRa K156A/R161A, NR concentration 90 nM)
# Procedure, shortened: as §1
# [15] = tested on: RXRa homodimer (NR concentration 180 nM)
# Procedure, shortened: as §1
# [16] = tested on: THRa:RXRa (NR concentration 90 nM, RXRa partner concentration 90 nM)
# Procedure, shortened: as §1
# [17] = tested on: THRa homodimer (NR concentration 90 nM)
# Procedure, shortened: as §1
# [18] = tested on: VDR homodimer (NR concentration 270 nM)
# Procedure, shortened: as §1
Sequence,PBM binding z-score [1],PBM binding z-score [2],PBM binding z-score [3],PBM binding z-score [4],PBM binding z-score [5],PBM binding z-score [6],PBM binding z-score [7],PBM binding z-score [8],PBM binding z-score [9],PBM binding z-score [10],PBM binding z-score [11],PBM binding z-score [12],PBM binding z-score [13],PBM binding z-score [14],PBM binding z-score [15],PBM binding z-score [16],PBM binding z-score [17],PBM binding z-score [18]
TGAATGAGGTTATAAGATCAGGAAACGTTGCAAA,0.583,1.52,0.845,1.12,0.661,0.789,0.0316,1.46,0.238,1.15,0.0307,1.61,0.861,0.926,2.21,1.77,-0.0709,0.225
TAGCCTGGGTCATTCAGGGGCCAGTATAGAAAGC,0.888,2.36,0.524,-0.652,1.98,2.3,-0.415,3.78,-0.568,3.35,2.55,6.03,3.76,1.25,3.24,3.34,-0.502,0.911
AGAATGAGGTTATACGTCGATCAGGGAAGAAAGT,2.6,2.09,0.671,0.354,0.876,0.925,0.396,1.51,0.313,1.34,0.644,1.73,0.993,1.69,2.07,2.01,0.495,0.866
TAGCCTAGGACATTCAGGGGCCAGTATAGAAAGC,-0.851,-0.425,-0.632,-1.43,-1.03,-0.401,-0.611,-0.598,-0.859,0.541,0.77,0.352,0.546,-0.698,-0.1,0.588,-0.132,-0.236
TCGAGTAGGTTACCAATGGGTCATTCAGCTTTCT,3.45,2.82,0.364,-0.28,1.39,1.88,-0.563,2.5,-0.538,1.77,2.41,3.58,1.68,0.573,2.18,1.62,-0.434,0.102
CCGACTGGGGCAAGGTTACCATGACGCACAGCCA,2.69,3.49,-0.7,-0.368,0.811,0.221,-0.439,0.851,-0.183,1.62,1.41,1.07,1.09,-0.669,1.13,1.21,0.0571,-0.0501
ACTATTACTTGAGACGAGGGCAACCGATAGGTTG,0.899,1.15,0.818,1.3,1.24,0.601,0.904,0.426,1.54,1.3,1.67,0.798,0.981,1.01,0.63,1.15,1.02,1.76
AGAATGATGTTATTAAGATCAGGGAATTGCGGTC,-0.219,0.135,0.648,0.441,0.197,-0.0155,-0.0811,0.136,0.841,-0.333,-0.502,0.0118,0.00602,-0.521,0.203,0.093,-0.511,-0.127
CCTACTGGGTCAAAAAGGTCATTGATGCCGATAA,5.6,6.85,0.701,-0.419,4.23,6.02,9.56,6.15,2.31,4.66,5.05,6.12,5.84,1.56,6.62,3.76,1.1,4.79
TCTACTAGGTCAACGATGGTCAGCTAATCTGCTA,7.66,7.96,1.25,1.79,1.93,1.93,0.246,2.54,1.28,4.23,3.59,4.28,5.16,1.89,3.07,3.2,1.37,0.629
ACTATTAGTTGAGACGAGGGCAACCCATAGGTTG,0.0223,0.455,0.5,0.77,0.831,1.31,0.412,0.966,0.536,1.07,1.45,0.739,0.903,0.366,0.748,2.42,0.54,0.783
CGTCCAAGGTCAATGCTATGTCAGTGAAAGCATT,2.87,3.43,-0.154,0.266,2.06,3.61,0.424,3.88,0.262,5.07,4,5.86,6.28,3.14,4.94,3.81,1.93,2.37
CGACAAAGTTCAAGGTAACGTAACAGAAAGCAGC,0.277,1.76,0.591,0.507,2.08,3.81,2.44,3.27,1.06,4.89,3.7,5.27,5.99,4.29,4.69,2.8,1.02,3.11
ATCTCTAGGTCACCAAGTTCAGTGAATGCCGAAC,7.23,7.06,2.4,2.04,3.74,5.68,11.1,3.92,2.64,4.82,4.45,5.35,6.25,2.74,4.73,3.89,3.22,6.15
CCTTACGGGTCACTCCAGGTTATAGCATCGGAGT,2.98,3.86,-0.0737,-0.285,1.64,4.79,0.216,3.49,0.27,3.6,3.23,4.39,4.35,1.5,4.36,4.89,0.826,1.69
TCATATAGGTAATACAAGTGAAAGTCGGCATCTA,4.19,2.25,0.992,1.83,1.46,0.916,0.336,1.3,1.79,0.7,0.148,0.857,0.72,2.07,1.23,0.601,0.0151,0.435
GCTATTAGTTGAAAGGGCAAACGAATGATTCTCG,0.582,1.18,0.0539,0.507,1.19,0.938,0.57,1.52,1.28,2.04,1.86,1.24,1.06,0.931,1.38,0.777,-0.332,0.589
TATAGTTGGTCACGGAGGTCACACACGACGGGTA,1.03,4.52,1.35,2.08,2.56,4.66,1.06,4.48,1.98,4.09,4.58,4.81,4.72,-0.131,5.16,3.9,2.69,2.85
CGAACTAGGTCACGAAAGGTCAAAGTCGAATGAC,8.45,8.7,0.767,1.32,5.63,7.14,3.35,7.72,2.82,5.68,6.05,7.91,8.67,2.37,8.55,5.01,2.52,3.39
TGAATGAGGTTATAAGTTCAGGGAACGTTGCAAA,1.14,1.78,0.562,0.599,1.97,3.24,1.46,3.81,0.0281,2.87,2.54,4.88,2.27,1.49,3.46,2.58,0.487,2.85
TATGCAGGGTCAAAGGCCAGAGTACGAATGTCGA,1.27,3.92,0.572,0.66,2.29,4.49,-0.344,6.18,-0.114,4.34,3.43,5.45,4.89,2.39,6.81,3.45,0.361,2.66
ATATCTAGGTTATCGGGTCATTCAGTTTGCGCAT,7.52,7.5,1.81,3.17,3.91,3.94,8.08,3.87,2.26,2.89,3.52,3.54,2.81,1.81,3.51,3.67,3.5,4.19
CATGCTAGGTCATGGTCAGCTAATCTACAGTATG,3.61,3.51,0.62,0.712,1.58,1.4,-0.662,2.58,0.163,3.92,3.06,3.95,4.67,1.74,3.06,2.87,1.06,0.15
TCTATTAGTTGTAGGGCAACCGACGAGTCCGTTT,3.04,2.66,0.777,1.16,0.517,0.457,0.613,0.212,0.401,0.601,0.489,0.147,0.469,1.17,0.403,0.112,0.0984,1.13
TGTCAAAGTTCAAATGTAACGTAAGTATCCACAC,0.32,4.15,1.72,2.11,2.82,5.13,4.03,3.93,2.08,5.02,3.94,5.53,5.93,4.69,5.3,2.16,-0.283,4.11
ATATGTAGGCTAGCTGGGGTCATTCAGACTAGGC,4.55,3.66,1.11,0.266,1.81,5.32,2.19,5.28,0.344,2.28,3.02,3.59,1.99,1.43,4.96,4.2,2.76,3.63
CCTAGCAGGCCAATCTGGGTCACTCATGGCTTGA,4.04,4.89,-0.176,-0.808,0.139,0.641,-0.181,0.915,-0.68,1.44,2.19,0.859,1.37,0.157,0.53,3.19,0.363,0.00452
ATCTCTAGGTAACCATGTTCAGTGAATGCCGAAC,3.64,2.88,0.786,1.37,0.698,0.218,0.202,0.406,0.844,0.355,0.332,0.315,0.421,0.392,0.272,0.812,0.66,0.0942
GGAACGAGAGCAAGTTGATAGCAGAGTTTGATGG,0.286,-0.607,-0.891,-0.825,-0.674,-0.482,0.00313,-0.584,-0.345,-0.427,-0.683,-0.186,-0.0143,0.292,0.0687,-0.547,-1.15,-0.0204
